Measurements from the supplement of paper PMC6555819.

System: VDR:RXRa (NR concentration 270 nM, RXRa partner concentration 90 nM)
Assay: PBM binding z-score (relative to random genomic background probes); higher = stronger binding; sequences stand for … in GC…GCGATTGACAGCGTAGAATGAAGG
Procedure: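 Protein-binding microarray (Agilent 4x180K custom design, double-stranded 60-nt probes: 5' GC cap, 34-nt variable region, 24-nt constant primer region; full probe sequence given). Purified or IVT nuclear receptor:RXRα heterodimers (3:1 NR:RXRα, mostly 270:90 nM) or homodimers were incubated for 1 h in PBS with 2% milk and no ligand, then detected with Alexa488 antibodies. Fluorescence from o1-orientation probes (~5 replicates averaged) was converted to z-scores against 500 random hg19 background probes. Variable regions are seed direct-repeat (DR0–DR5) sites, all their single-nucleotide variants and half-site ablations.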

Sequence	PBM binding z-score
CGTACAGGGTCAGCTAGGCCAGAGTAGGGACGGC	3.78
CGGACGAGGGCATGAGTTGATAGCAAATGCCGAT	1.21
CCTCACGGGTCACTCCAGGTTATAGCATCGGAGT	4.07
TGAATGAGGTTATAAGATCAGGGAGCGTTGCAAA	0.606
TCTCGGAGGACACGAAGGTTAGAGCTTTCCAGAG	0.237
CCTACTGGCCCAAGGTCATTGATCAGTCAAAGCA	3.26
TGTCATAGTTCAAAGGTAACGTAAGTATCCACAC	2.96
TCATATAGGTAAAGGTGATAGTCGAACGATATGA	0.559
AGACCGAGGGCACGCTGAGTTGATAGCAGAGTAG	2.21
CCGACTGGAGCATAAGGTTACCATAAGCCAGCCC	0.0802
CCTACTGGGCCATCAGGGCATTGATATCAACGTT	-0.589
TCCTATAGGTAAATGCTAGGTGAAAGTCCGATCT	0.359
TTACCAGGGTGAGCTGAGGTCGTTGATCCAACTC	4.58
CCGACTGGGGCAAGGTTACCATAACGCACAGCCA	0.0411
GCTTACGGGTCAACGGTTATAGCATGAATAGAAT	3.88
ATCTCTAGGTAAAGTTCAGTTAAAGATCGATAGA	1.82
GCGACTGGGGCATCAGCAGGTTACCGTAACTTAA	-0.147
TAGCCTAGGTCATGCGGGCCAGTTTAGTGTCGGC	2.97
TAGCCTAGGTCAGGCGGGCCAGTATAGTGTCGGC	0.804
GCAGACAGGTGAAACGCCGGTAACTCAGGGTGGC	-0.708

Sequence	PBM binding z-score
ATACCAAGCTGATCGTGAGGTCGTTGATACTAAC	1.38
GCTAGTTGGTCAGTACAAGGTCACACACCGGTCG	3.24
AGTCAAAGTTAACTAGGTAACGTAAGATTCAGCT	-0.0453
CCTCGGCGGACAGAAGGTCAGAGCTGTCCGCTTT	0.473
CAAACTAGGTCACAGAGGTCAAGGTCCGTGCGTA	7.73
CCTAGCAGGCCAGTCTGGGTCACTCAAGGCTTGA	0.512
CAAACTAGGTCACGCAAGGTCAAAGTCGAATGAC	6.9
CGTCCAAGGACAGAGAGGTCAGTGAATGCCGAGT	3.03
GCGACTGGGGCATTAGCAGGTTACCATAACTTAA	-0.196
TAGCCTAGGTCAGCTCGGGCCAGTATACGCTATA	0.763
TAGCCTAGGTGAGATCGGGCCAGTATACGCTATA	-0.592
CAAACTAGGGCAAGAGGTCAAAGTCCGCTTCCCG	5.08
ACTATTAGTTGACTTAGGTCAACCGATACGACGC	2.42
CCGAGTAGGTTATGGAGCATTCAGGCAACGGTGA	-0.239
ATCGAAAGGTCGTGAGGTTAGTATACAGAAAGGC	4.66
CCGACTGGGGCAGGAAGGTTACCATACCATCCGG	0.235
GGAACGAGGGCATTCGAGGTGATAGCATGGCGAT	2.4
CCGAGCAGGTTATGGGGCATTCAGGCAACGGTGA	-0.144
CCTCGGAGGACAATAGGAGGTCAGAGCTGCCAGA	1.51
TAGCCTAGGTAAGATCGGGCCAGTATACGCTATA	-0.645
